# Source: PubChem BioAssay AID463173 (ICCB-Longwood Screening Facility, Harvard Medical School, 2010)
# In all, about 52,000 compounds went through this assay and about 4,300 (8.3%) were called active. Shown is part of a subset that was picked to be rich in actives. A number with no mark means an inactive call. Cut-off read from the data, not from the text of the source: active = survival mostly below about 52% (no sharp cut-off); inactive = mostly above about 56%.
# Tested on: DeltatarO mutant
# Assay: growth inhibition of S. aureus wild type versus tarO mutant, primary screen, teichoic acid synthesis inhibitors, RN4220, OD600 (AID 463173)
# Conditions: OD600, 18 h, active compounds read low, screened at 18.75 µg/mL (by protocol)
row,SMILES,survival
1,CCOc1ccc(-n2c(=O)c3c4c(sc3n(CC(=O)NC(C)CC)c2=O)CCC4)cc1 (configuration not stated),142%
2,COc1ccc(CC(=O)Nc2ccc3nc(N4CCCCC4)cc(C)c3c2)cc1,51% (active)
3,COc1ccc(NC(=O)COc2ccc(-c3nn(C)c(=O)c4ccccc34)cc2)cc1,75%
4,COc1ccc(-c2ccc(CCC(=O)O)n2CC(=O)Nc2cccc(C(F)(F)F)c2)cc1,54% (active)
5,Cc1cc(C)cc(NC(=O)Cc2csc(COc3cccc(C)c3)n2)c1,90%
6,Cc1ccc(-n2c(CCC(=O)O)ccc2-c2cccs2)cc1C,46%
7,Cc1ccc(-c2cn3c(n2)sc2cc(C(=O)NCCCN4CCCCCC4)ccc23)cc1,-4% (active)
8,COc1ccccc1N1CCN(c2cc(C)nc3nncn23)CC1,81%
9,Cc1ccc2nc(Cl)c3cc(C(=O)N4CCCCC4C)sc3c2c1 (configuration not stated),23% (active)
10,C=CCc1ccc(OCc2ccc(C(=O)Nc3ccc(NC(C)=O)cc3)o2)c(OC)c1,121%
11,Cc1cccc(CSc2ncccc2C(=O)O)c1,47% (active)
12,Cc1ccccc1C(=O)Nc1nnc(S(=O)(=O)N2c3ccccc3CC2C)s1 (configuration not stated),20% (active)
13,O=C(NCc1ccccc1Cl)c1ccc2c(c1)N(Cc1ccccc1)C(=O)c1ccccc1S2,144%
14,CCOC(=O)C1=C(CS(=O)(=O)c2ccc(OC)c(Cl)c2)NC(=O)NC1c1cccc(OC)c1 (configuration not stated),59%
15,N#Cc1ccccc1NC(=O)CSc1nnc(N)s1,76%
16,COc1ccc(NC(=O)CN(c2cc(C)cc(C)c2)S(=O)(=O)c2c(C)noc2C)cc1Cl,91%
17,O=C(NC1CCCC1)C(c1ccccc1)N(Cc1ccc2c(c1)OCO2)C(=O)c1ccco1 (configuration not stated),73%
18,COc1ccc(NC(=O)C2CCN(c3nc4ccccc4[nH]3)CC2)cc1OC,66%
19,COc1ccccc1C(=O)N1c2ccccc2C(C)(c2ccc(Cl)cc2)CC1(C)C (configuration not stated),0% (active)
20,O=S(=O)(NCc1ccc(F)cc1)c1ccc2[nH]c3c(c2c1)CCCC3,-1% (active)
21,CCc1ccc(CN(Cc2ccco2)C(=O)COc2ccc(Cl)cc2C)cc1,55%

row,SMILES,survival
1,COc1ccc2nc(NC(=O)c3nc(SCc4ccc(F)cc4)ncc3Cl)sc2c1,53%
2,COC(=O)c1c(NC(=O)c2nc(SCc3cccc(C)c3)ncc2Cl)sc2c1CCCC2,113%
3,Cc1ccc(CNC(=O)C2CCN(c3nc4ccc(C)cc4[nH]3)CC2)cc1,126%
4,CCC(C(=O)NC1CCCC1)N(C(=O)Cn1nnc(-c2cccs2)n1)c1cnc2ccccc2c1 (configuration not stated),92%
5,COc1cc(-c2nnc(SCC(=O)Nc3cccc(C#N)c3)o2)cc(OC)c1OC,110%
6,COc1ccc(CN2C(=O)N(c3ccc(F)cc3)C(=O)C2CC(=O)Nc2cc(OC)cc(OC)c2)cc1 (configuration not stated),81%
7,CCOC(=O)c1cccc(NC(=O)CCn2c(=O)oc3ccccc32)c1,39% (active)
8,COc1ccc(OC)c(NC(=O)C2CCN(S(=O)(=O)c3ccc4c(c3)CC(C)N4C(C)=O)CC2)c1 (configuration not stated),75%
9,CCc1ccc(CN(Cc2ccco2)C(=O)COc2ccc(Cl)c(C)c2)cc1,38% (active)
10,CCOc1ccc2nc(NC(=O)c3ccccc3)sc2c1,41% (active)
11,CCC(C(=O)Nc1ccc(C)c(Cl)c1)n1c(=O)c(-c2ccccc2NC(C)=O)nc2ccccc21 (configuration not stated),63%
12,CCN(CC)CCCNC(=O)c1cnc(SC)nc1-c1ccccc1,69%
13,CCC1=Nc2cc(C(=O)NC3CCCC3)ccc2Sc2ccc(Cl)cc21,58%
14,COc1ccc(CCNC(=O)c2c(C)nn(-c3ccc(F)cc3)c2-n2cccc2)cc1OC,74%
15,COC(=O)CN1C(=O)CSc2ccc(S(=O)(=O)Nc3cc(C)ccc3C)cc21,25% (active)
16,Cc1cc(C)n(CC(C)O)c(=O)c1C#N (configuration not stated),108%
17,Cc1c(Cl)cccc1N1C(N)=C(C#N)C(c2cc(CN3CCOCC3)cs2)C2=C1CCCC2=O (configuration not stated),128%
18,CCOc1cc2c(cc1OCC)C(CC(=O)OC)N(C(=O)Nc1cc(C)cc(C)c1)CC2 (configuration not stated),83%
19,CC(CNC(=O)c1sc2ncccc2c1-n1cccc1)c1ccccc1 (configuration not stated),102%
20,Cc1nc2nc(SCC(=O)NC3CCC(C)CC3)nn2c(C)c1Cc1ccccc1Cl (configuration not stated),83%
21,O=C(Nc1ccc(Br)cc1)c1cc2nc(-c3ccccc3)cc(-c3ccccc3)n2n1,65%

row,SMILES,survival
1,COc1ccc(C)cc1NS(=O)(=O)c1ccc2c(c1)[C@H]1C=CC[C@H]1[C@@H](c1cccc(Cl)c1)N2,57%
2,CCOc1ccc(-c2cnc(NCc3ccc(OC)cc3OC)n2C)cc1,37% (active)
3,COc1ccc(OCC2CNC(=O)O2)cc1 (configuration not stated),61%
4,CCOC(=O)c1c(S(=O)(=O)NCC(=O)N2CCN(c3ccccc3OC)CC2)c(C)n(C)c1C,77%
5,COc1ccc(Cl)cc1NC(=O)NCCc1c(C)nn(C)c1C,-1% (active)
6,Cc1ccc(Cn2c(C(=O)NCc3ccccc3Cl)cc3sccc32)cc1,86%
7,CCOc1ccc(CCNC(=O)c2nnc(Cc3ccc(Cl)cc3Cl)o2)cc1OCC,83%
8,COc1ccc(NC(=O)CCSc2nc(-c3ccco3)cc(C(F)(F)F)n2)cc1,57%
9,CC(C)c1ccc(S(=O)(=O)NCc2nc3cccnc3n2Cc2ccc(F)cc2)cc1,88%
10,CCCCCC(=O)N(c1ccc(OCC)cc1)S(=O)(=O)c1ccc2c(c1)n(C)c(=O)n2C,111%
11,COc1ccc2c(=O)c(NC(=O)Nc3ccc(F)cc3F)c[nH]c2c1,92%
12,CCc1cccc(NC(=O)Cn2c(=O)n(CCCCCC(=O)NCc3ccc(F)cc3)c(=O)c3sccc32)c1,63%
13,CCOC(=O)C1CCCN(c2c(C(=O)c3ccc(C)cc3)cnc3ccc(OCC)cc23)C1 (configuration not stated),10% (active)
14,CCc1cccc(C)c1NC(=O)CN1CCCN(Cc2ccccc2Cl)S1(=O)=O,55%
15,COc1ccc(NC(=O)CSc2c3c(nc4ccc(Cl)cc24)CCCC3)cc1Cl,55%
16,Oc1c(C(c2ccc(F)cc2)N2CCN(Cc3ccccc3)CC2)sc2nc(-c3ccco3)nn12 (configuration not stated),73%
17,CCC(CC)C(=O)Nc1cccc(-c2nc3cccnc3s2)c1,80%
18,COc1cccc(CNC(=O)CSc2nc(=O)[nH]c3c2CCC3)c1,80%
19,Cc1ccc2nc(-c3ccc(Cl)c(NC(=O)c4cccc([N+](=O)[O-])c4C)c3)oc2c1,126%
20,Cc1noc2ncnc(N3CCN(c4cccc(C(F)(F)F)c4)CC3)c12,71%
